# Screening results (PubChem)
# ABCB6 inh MLPCN = inhibitors of human ABC transporter ABCB6; Q9NP58; K562-ABCB6 porphyrin accumulation, flow cytometry, 1 h; stronger effect = lower value; fluorescence ratio to DMSO, % at 10 µM; actives 0.19% (n = 360,000);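 active means fluorescence ratio to DMSO below 75%, the collection mean minus 3 SD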;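 further: signal is porphyrin accumulated inside mitochondria; lower ratio means ABCB6 inhibition with less porphyrin fluorescence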
# Exocytosis inh = blocks lytic granule exocytosis; actives 0.66% (n = 360,000); inhibition, % at 10 µM; TALL-104 LAMP-1 surface exposure, flow cytometry; cells stimulated with thapsigargin and PMA;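 active means inhibition above about 55%, limit read from the data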
# PG9 binder = binds the HIV-1 gp120 antibody PG9; TR-FRET gp120-PG9 antibody binding; inhibition, % at 6.7 µM; actives 0.43% (n = 360,000); AID 624416; in the data active means inhibition above about 8.5%
# rCAG binder = molecules binding r(CAG) RNA repeats. r(CAG) RNA repeat, TO-PRO-1 dye displacement fluorescence. inhibition, % at 3 µM. actives 1.3% (n = 370,000). AID 651821;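 active means inhibition above the plate cutoff, the mean of all test compounds on that plate plus 3 SD, cut at about 35% in these data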;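 further: higher means more dye released from RNA so lower well fluorescence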
# PG9 bind confirm = confirmation of small molecules binding HIV-1 gp120 antibody PG9; shares compounds with PG9 binder; TR-FRET PG9 antibody binding, biochemical; inhibition, % at 6.7 µM; actives 90% (n = 1,500); in the data active means inhibition above about 9%
# PGV04 counter = counter-screen for PG9 binders: binding control antibody PGV04; shares compounds with PG9 binder; TR-FRET PGV04 antibody-gp120 binding, biochemical; inhibition, % at 6.7 µM; actives 95% (n = 1,500); AID 651604; in the data active means inhibition above about 9.5%
# PG9 bind DR = small molecules binding HIV-1 gp120 antibody PG9; IC50, µM; AID 651848; 95 tested, under 10 active; shares compounds with PG9 binder; TR-FRET PG9 antibody-gp120 binding inhibition; in the data active means IC50 below about 10 µM
# PGV04 DR counter = PGV04 binding, dose response counter-screen; actives 20% (n = 95); TR-FRET binding to control antibody PGV04; shares compounds with PG9 binder; IC50, µM
# PG126 DR counter = binds control antibody PG126 in PG9 counter-screen | shares compounds with PG9 binder | IC50, µM | TR-FRET binding to antibody PG126, counterscreen | actives 20% (n = 95) | AID 651939
# A number is an active result; i = inactive; nt = not tested or not shown. Most compounds without a hit are left out; they make up all but 2.5% or so of the library. Unless noted, no stated cut-off is given here; in the data, active means IC50 below about 9 µM; inactive means the rest.
SMILES,ABCB6 inh MLPCN,Exocytosis inh,PG9 binder,rCAG binder,PG9 bind confirm,PGV04 counter,others
Cc1cc(S(=O)(=O)Nc2c(C(=O)O)[nH]c3ccccc23)ccc1F,i,i,i,i,nt,nt,
COC(=O)c1ccc(CSc2ncnc3c2oc2ccccc23)o1,i,i,15,i,43,80,
CCOC(=O)C1=C(CSc2nc(CC)c(C)cc2C#N)OC(N)=C(C#N)C1c1ccccc1 (configuration not stated),i,i,i,i,nt,nt,
COCCn1c(=N)c(S(=O)(=O)c2ccc(F)cc2)cc2c(=O)n3ccccc3nc21,i,i,i,i,nt,nt,
CCOc1ncccc1C(=O)Nc1cc(S(=O)(=O)N2CCCCC2)ccc1Cl,i,i,i,i,nt,nt,
COc1ccc(N=C2NC(=O)/C(=C/c3ccco3)S2)cc1,i,i,i,i,nt,nt,
CCC(=O)c1cn(CC(=O)Nc2cccc(C)c2C)c2ccccc12,i,i,9.9,i,18.9,23.1,
Cn1c(C(=O)NC2CCCCC2)cc2c(=O)n(C)c3ccccc3c21,i,i,12,i,15,26,
Cc1ccc(-c2nc3cccnc3s2)cc1NC(=O)C1c2ccccc2Oc2ccccc21,i,i,19.1,i,30.0,63.2,
O=C(O)c1cccc(NC(=S)N/N=C/c2cccc(O)c2)c1,i,i,i,i,nt,nt,
O=C(CSc1ncccc1-c1nc2ccccc2[nH]1)N1CCc2ccccc21,i,i,14,i,21,33,
COc1ccc(CC(=O)Nc2cc(S(=O)(=O)N3CCOCC3)ccc2N2CCOCC2)cc1OC,i,i,i,i,nt,nt,
O=C(Nc1nc(=O)c2ccccc2s1)c1ccc(Cl)cc1,i,i,25,i,50,68,
Cc1cc(C(=O)NNc2ccc(C(C)C)cc2)n(C(C)(C)C)n1,i,i,i,i,nt,nt,
CCOc1ccc(C2C(C#N)=C(N)SC(N)=C2C#N)cc1OCC,i,i,i,i,nt,nt,
CC(OC(=O)/C=C/c1ccc2ccccc2n1)C(=O)NCc1ccccc1 (configuration not stated),i,i,15,i,11,13,
COc1ccc(OC)c(CCNC(=O)CN2C(=O)CCSc3ccccc32)c1,i,i,i,i,nt,nt,
CCCc1cc(=O)oc2cc(OCC(=O)Nc3ccc(S(N)(=O)=O)cc3)ccc12,i,i,18,i,24,22,PG9 bind DR=i;PGV04 DR counter=i;PG126 DR counter=i
O=C(CCn1nnc2ccccc21)Nc1nnc(-c2ccccc2F)s1,i,i,13,i,23,38,
CCSc1nnc(NC(=O)c2csc3c2CCCC3)s1,i,i,9.2,i,24,38,
CCc1ccc(Nc2n[n+](-c3ccccc3)c(-c3ccc(N(CC)CC)cc3)s2)cc1,i,i,9.7,i,18,11,PG9 bind DR=i;PGV04 DR counter=i;PG126 DR counter=i
O=C(CSc1nc2ccccc2c(=O)n1CCCN1CCOCC1)Nc1ccc(Br)cc1,i,i,i,i,nt,nt,
Cc1ccc(OCCn2c(NC(=O)c3ccco3)nc3ccccc32)cc1,i,i,19,i,17,25,
CCOC(=O)c1c(-c2ccccc2)csc1NC(=O)CSc1nnc(C)s1,i,i,i,i,nt,nt,
O=C(N/N=C/c1ccccn1)c1cc(-c2ccncc2)nc2ccccc12,i,i,14.8,i,19.2,33.9,
SMILES,ABCB6 inh MLPCN,Exocytosis inh,PG9 binder,rCAG binder,PG9 bind confirm,PGV04 counter,others
COc1ccc(NC(=O)CSCc2ccc(C#N)cc2)c(OC)c1,i,i,i,i,nt,nt,
O=C(CN1C(=O)S/C(=C\c2ccc(O)c([N+](=O)[O-])c2)C1=O)Nc1ccc(N2CCOCC2)cc1,i,i,i,i,nt,nt,
Cc1ccc(C(=O)N/C(=C\c2cn(C)c3ccccc23)C(=O)NCCCN2CCOCC2)cc1,i,i,i,i,nt,nt,
C=CCn1c(C)c(C(=O)OCC)c2cc(O)c3ccccc3c21,i,i,11,i,i,i,PG9 bind DR=i;PGV04 DR counter=i;PG126 DR counter=i
CCc1nnc(NC(=O)CSc2nc3cc4c(cc3cc2C)OCCO4)s1,i,i,12,i,25,43,
CCCN1C(=O)c2ccc(C(=O)Nc3cc(C)ccc3O)cc2C1=O,i,i,i,i,nt,nt,
Cc1nc(SCC(=O)NCCc2ccccc2)c2oc3ccccc3c2n1,i,i,26,i,88,74,PG9 bind DR=3.4;PGV04 DR counter=2.4;PG126 DR counter=2.3
